Source: PubChem BioAssay (several laboratories)
Sampled rows, rich in hits. Any-hit rate of the full collection: about 3.1%.
FadD28 FP inh = inhibitors of FadD28 bisubstrate probe binding, primary screen, biochemical, fluorescence polarization, single point. Mycobacterium tuberculosis FadD28 fatty-acid-AMP ligase. inhibition, % at 12.5 µM. 0.22% of 360,000 active; in the data active means inhibition above about 8.5%, passing the limit was not always enough
Mtb BioA inh = M. tuberculosis BioA enzyme inhibitors, primary screen, biochemical, plate reader, single point, HTS; purified M. tuberculosis BioA enzyme; AID 602481, 2012; 0.096% of 360,000 active; inhibition, % at 9.99 µM; in the data active means inhibition above about 40%
GDH-TPI inh = GDH-TPI coupling enzyme inhibitors, primary screen, artefact control for M. tuberculosis FBA inhibitor project, biochemical, absorbance, full deck | AID 588335, 2011 | inhibition, % at 4.8 µM | GDH-TPI coupled enzyme counterscreen, NADH absorbance | 1.2% of 360,000 active; in the data active means inhibition above about 30%;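 further: 0% = DMSO wells and 100% = wells lacking the enzyme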
FBA Mtb inh = Mtb FBA enzyme inhibitors, primary screen, biochemical, fluorescence, strain H37Rv; Fructose-bisphosphate aldolase (Mycobacterium tuberculosis (strain ATCC 25618 / H37Rv)), …; purified M. tuberculosis FBA, fluorescence read-out; inhibition, % at 1 µM; 2.3% of 360,000 active; AID 588726, 2011; in the data active means inhibition above about 27%;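 further: 0% = vehicle and 100% = reference inhibitor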
Target sequence (P9WQA3 whole entry, looked up): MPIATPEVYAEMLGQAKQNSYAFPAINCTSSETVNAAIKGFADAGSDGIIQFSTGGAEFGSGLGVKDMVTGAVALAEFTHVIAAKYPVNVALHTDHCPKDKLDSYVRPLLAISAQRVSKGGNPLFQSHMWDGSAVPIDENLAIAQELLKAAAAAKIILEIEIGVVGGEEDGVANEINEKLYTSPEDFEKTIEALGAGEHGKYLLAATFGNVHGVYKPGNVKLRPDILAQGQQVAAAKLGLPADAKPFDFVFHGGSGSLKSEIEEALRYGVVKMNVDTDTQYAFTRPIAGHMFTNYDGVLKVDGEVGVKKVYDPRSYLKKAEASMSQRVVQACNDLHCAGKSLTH
SARS 3CLpro inh-1 = SARS-CoV 3CLpro protease inhibitors, primary screen, biochemical, quenched FRET | recombinant SARS-CoV 3CLpro, quenched FRET peptide cleavage | inhibition, % at 6 µM | 0.14% of 290,000 active | AID 1706, 2009; in the data active means inhibition above about 12%
SARS 3CLpro inh-2 = confirmation of SARS coronavirus 3C-like protease inhibitors, retest, confirmation, biochemical | shares compounds with SARS 3CLpro inh-1 | QFRET protease activity assay, 3CLpro | inhibition, % at 6 µM | 36% of 380 active | AID 1879, 2009; in the data active means inhibition above about 13%
Active calls of the source: *; nt = not tested or not shown.

SMILES	FadD28 FP inh	Mtb BioA inh	GDH-TPI inh	FBA Mtb inh	SARS 3CLpro inh-1	SARS 3CLpro inh-2
Cc1ccc(C2=NN(C(=O)CCl)C(c3cccs3)C2)o1 (stereo not given)	-4	nt	3	0	14*	59*
O=C1C=CN(Cc2ccccc2)CC1	-1	1	25	3	nt	nt
O=C1c2[nH]nc(-c3ccccc3O)c2C(c2ccccc2F)N1Cc1ccco1 (stereo not given)	-15	4	2	-3	13*	2
COc1cc(OC)cc(C(=O)N[C@H](C(=O)OCc2cc(=O)oc3cc(C)ccc23)C(C)C)c1	-2	-1	7	0	-10	nt
CN(C)c1nc(N)nc(-c2nc3ccccc3s2)n1	-1	nt	11	-1	13*	-6
COc1ccc(CNC(=O)C[C@@H]2CC[C@@H](NC(=O)c3cccc(F)c3)[C@H](CO)O2)cc1	nt	10	nt	nt	nt	nt
CN(CCc1ccccc1)C(=O)c1cc(COc2cccc(C(F)(F)F)c2)on1	-3	-1	-11	-7	13*	7
CC(C)c1ccc(NC(=O)CSc2nc3ccsc3c(=O)n2Cc2ccc(C(=O)O)cc2)cc1	1	7	2	0	13*	5
Cc1ccc(S(=O)(=O)N2CCN(S(=O)(=O)c3ccc4c(c3)OCCO4)CC2)cc1	-1	-1	14	4	12*	-3
CC(C)CC(=O)NC(c1ccccc1Cl)c1c(O)ccc2ccccc12 (stereo not given)	-2	nt	8	6	13*	2
CCCNC(=O)C[C@H]1CC[C@@H]2[C@H](COc3ccc(NC(=O)Cc4ccccc4)cc3C(=O)N2C)O1	nt	-3	nt	nt	nt	nt
Cc1noc(C)c1S(=O)(=O)Nc1ccc2c(c1)CC(=O)N([C@@H](C)CO)C[C@@H](C)[C@@H](CN(C)C(=O)Nc1ccc(F)cc1)O2	nt	-1	nt	nt	nt	nt
O=C(Nc1nc(-c2cccc([N+](=O)[O-])c2)cs1)c1cccc([N+](=O)[O-])c1C(=O)O	2	4	1	-1	17*	5
CCc1ccc(NC(=O)CSc2nc(=O)n(CCCN3CCOCC3)c3c2CCCC3)cc1	1	3	3	-1	nt	nt
COc1cccc(C(C(=O)NCc2ccco2)N(Cc2ccco2)C(=O)Cn2nnc3ccccc32)c1 (stereo not given)	2	1	11	0	28*	40*
CN(C)c1ccc(N=Cc2ccco2)cc1	-1	-1	9	-2	-3	nt
Cc1ccc(CN2C(=O)CSc3ccc(C(=O)NCCN4CCOCC4)cc32)cc1	-1	1	8	2	19*	8
C[C@H](CO)N1C[C@H](C)[C@@H](CN(C)C(=O)CN2CCOCC2)Oc2ncc(C3=CCCC3)cc2C1=O	nt	0	nt	nt	nt	nt
NS(=O)(=O)c1ccc(CCNC(=O)c2cc(-c3ccccc3)nc3ccccc23)cc1	-3	3	7	2	3	nt
COc1ccc(N(C(=O)Cn2nnc3ccccc32)C(C(=O)NCc2ccco2)c2ccc(C)o2)cc1 (stereo not given)	-2	5	10	6	21*	26*
COc1cc(C(=O)NCC(=O)N/N=C/c2ccco2)cc(OC)c1OC	2	1	2	-3	3	nt
Cc1noc(NS(=O)(=O)c2ccc(NC(=O)c3oc4ccc(Cl)cc4c3C)cc2)c1C	5	5	8	-4	12*	7
COc1ccc(C(=O)Oc2cccnc2)cc1	-3	-2	-2	0	25*	39*
O=C(/C=C/c1c(F)cccc1Cl)Nc1cccnc1	-5	10	7	-7	20*	16*
CC(C)Oc1ccc(/C=N/NC(=O)c2nnn(-c3nonc3N)c2CN(C)c2ccccc2)cc1	-1	-1	17	-1	14*	5
CO[C@H]1CN(C)C(=O)c2cc(NC(=O)C3CC3)ccc2OC[C@@H](C)N(C(=O)Cc2ccccn2)C[C@@H]1C	nt	2	nt	nt	nt	nt
